PubChem BioAssay (NCATS)
Results filed as inconclusive are left out. Where a call stands in place of a potency, no number is given. Active and inactive are the calls of the source. The call rests on the fitted dose curve; in most records, active means well fitted inhibition curve with a large enough effect; inconclusive means small, poorly fitted or top-dose-only effect; inactive means flat fitted curve, though single readings scatter.

How the values were obtained:
Test in all cases: qHTS profiling for inhibitors of Plasmodium falciparum proliferation (AID 504749); further: nearly all actives have a fitted effect of over 60% in size
Conditions in all cases: P. falciparum in erythrocytes, SYBR Green DNA, 72 h; series mostly up to 28.7 µM
N140 = tested on: N140
Procedure, shortened: (§1)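 Fluorescence of SYBR Green-bound parasite DNA, read at 485/535 nm, served as the growth measure. Infected erythrocytes were cultured with compound 72 h; artemisinin (0.29 uM) and DMSO wells defined the normalization range.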

P93_24 = tested on: P93_24
Procedure, shortened: as §1

P94_40 = tested on: P94_40
Procedure, shortened: as §1

PAD = tested on: PAD
Procedure, shortened: as §1

PC15 = tested on: PC15
Procedure, shortened: as §1

PC26 = tested on: PC26
Procedure, shortened: as §1

PC49 = tested on: PC49
Procedure, shortened: as §1

SC27B = tested on: SC27B
Procedure, shortened: as §1

TAB109 = tested on: TAB109
Procedure, shortened: as §1

TAB113 = tested on: TAB113
Procedure, shortened: as §1
Potency means the concentration at half of the fitted maximal effect.

Row | Structure (SMILES) | Potency (N140) | Potency (P93_24) | Potency (P94_40) | Potency (PAD) | Potency (PC15) | Potency (PC26) | Potency (PC49) | Potency (SC27B) | Potency (TAB109) | Potency (TAB113)
1 | COc1ccc(C(=O)CC(=O)c2ccc(C(C)(C)C)cc2)cc1 | inactive | inactive | inactive | inactive | inactive | inactive | inactive | inactive | inactive | inactive
2 | CC[C@H](NC(C)C)[C@H](O)c1ccc(O)c2[nH]c(=O)ccc12 | inactive | inactive | inactive | inactive | inactive | inactive | inactive | inactive | inactive | inactive
3 | Cc1cccc(Nc2ccncc2S(=O)(=O)NC(=O)NC(C)C)c1 | inactive | inactive | inactive | inactive | inactive | inactive | inactive | inactive | inactive | inactive
4 | CC(C)(C#N)c1cc(Cn2cncn2)cc(C(C)(C)C#N)c1 | inactive | inactive | inactive | inactive | inactive | inactive | inactive | inactive | inactive | inactive
5 | COc1c(N2CCNC(C)C2)c(F)cc2c(=O)c(C(=O)O)cn(C3CC3)c12 (stereo not drawn) | inactive | inactive | inactive | inactive | inactive | inactive | inactive | inactive |  | inactive
6 | NCCCC(O)(P(=O)(O)O)P(=O)(O)O | inactive | inactive | inactive | inactive | inactive | inactive | inactive | inactive | inactive | inactive
7 | Cn1nnc2c(C(N)=O)ncn2c1=O | inactive | inactive | inactive | inactive | inactive | inactive | inactive | inactive | inactive | inactive
8 | CC[C@H](C)C(=O)O[C@H]1C[C@@H](C)C=C2C=C[C@H](C)[C@H](CC[C@@H]3C[C@@H](O)CC(=O)O3)[C@H]21 | inactive | inactive | inactive | inactive | inactive | inactive | inactive | inactive | inactive | inactive
9 | CCc1c2c(nc3ccc(OC(=O)N4CCC(N5CCCCC5)CC4)cc13)-c1cc3c(c(=O)n1C2)COC(=O)[C@]3(O)CC | inactive | inactive | inactive | inactive | inactive | inactive | inactive | inactive | inactive | inactive
10 | N=C(N)c1ccc(OCCCCCOc2ccc(C(=N)N)cc2)cc1 | 1 µM (active) | 0.631 µM (active) | 1.41 µM (active) | 1.41 µM (active) | 0.355 µM (active) | 0.953 µM (active) | 0.708 µM (active) | 1.12 µM (active) | 1.58 µM (active) | 1.41 µM (active)
11 | CCCN[C@H]1CCc2nc(N)sc2C1 | inactive | inactive | inactive | inactive | inactive | inactive | inactive | inactive | inactive | inactive
12 | O=c1cc(O)c(Cl)c[nH]1 | inactive | inactive | inactive | inactive | inactive | inactive | inactive | inactive | inactive | inactive
13 | S=P(N1CC1)(N1CC1)N1CC1 | inactive | inactive | inactive | inactive | inactive | inactive | inactive | inactive | inactive | inactive
14 | CCCc1cc(C(N)=S)ccn1 | inactive | inactive | inactive | inactive | inactive | inactive | inactive | inactive | inactive | inactive
15 | O=P(O)(O)C(O)(Cc1cccnc1)P(=O)(O)O | inactive | inactive | inactive | inactive | inactive | inactive | inactive | inactive | inactive | inactive
16 | OC(Cn1cncn1)(Cn1cncn1)c1ccc(F)cc1F | inactive | inactive | inactive | inactive | inactive | inactive | inactive | inactive | inactive | inactive
17 | CNCC[C@H](Oc1cccc2ccccc12)c1cccs1 | 8.91 µM (active) | 3.16 µM (active) | 10 µM (active) | 11.2 µM (active) | 5.01 µM (active) | 8.49 µM (active) | 4.47 µM (active) |  | 7.08 µM (active) | 8.91 µM (active)
18 | COC(=O)Nc1nc2ccc(Sc3ccccc3)cc2[nH]1 | inactive | inactive | inactive | inactive | inactive | inactive | inactive | inactive | inactive | inactive
19 | C#CCN[C@@H]1CCc2ccccc21 | inactive | inactive | inactive | inactive | inactive | inactive | inactive | inactive | inactive | inactive
20 | O=C(O)c1cc(=O)[nH]c(=O)[nH]1 | inactive | inactive | inactive | inactive | inactive | inactive | inactive | inactive | inactive | inactive
21 | CCn1cc(C(=O)O)c(=O)c2cc(F)c(N3CCNCC3)cc21 |  |  |  | inactive | inactive | inactive | inactive | inactive |  | inactive
22 | CC(N)C12CC3CC(CC(C3)C1)C2 (stereo not drawn) |  |  |  | inactive | inactive | inactive | inactive |  |  | 
23 | Cc1oc(=O)oc1CN1CCN(c2cc3c(cc2F)c(=O)c(C(=O)O)c2n3C(C)S2)CC1 (stereo not drawn) |  | 5.01 µM (active) | 7.94 µM (active) |  |  |  | inactive | 8.91 µM (active) | 4.47 µM (active) | 7.94 µM (active)
24 | COc1cccc(N(C)C(=S)Oc2ccc3c(c2)CCCC3)n1 | inactive | inactive |  | inactive | inactive | inactive | inactive | inactive | inactive | 
25 | O=c1oc2c(O)c(O)cc3c(=O)oc4c(O)c(O)cc1c4c23 |  |  |  |  | 6.31 µM (active) |  | inactive |  |  | 

Row | Structure (SMILES) | Potency (N140) | Potency (P93_24) | Potency (P94_40) | Potency (PAD) | Potency (PC15) | Potency (PC26) | Potency (PC49) | Potency (SC27B) | Potency (TAB109) | Potency (TAB113)
26 | CCOc1cc(N)c(Cl)cc1C(=O)NCC1CN(Cc2ccc(F)cc2)CCO1 (stereo not drawn) |  | 6.31 µM (active) | 11.2 µM (active) | 11.2 µM (active) |  |  |  | 8.91 µM (active) | 10 µM (active) | 14.1 µM (active)
27 | COc1cc2c(Nc3ccc(Br)cc3F)ncnc2cc1OCC1CCN(C)CC1 | 2.51 µM (active) | 2 µM (active) | 2.82 µM (active) | 2.24 µM (active) | 7.08 µM (active) |  |  | 2.82 µM (active) | 2.24 µM (active) | 2.24 µM (active)
28 | CC1=CC(=O)c2ccccc2C1=O | inactive | inactive | inactive | inactive |  | inactive | inactive | inactive | inactive | inactive
29 | CC(C)(C)C(=O)OCOP(=O)(COCCn1cnc2c(N)ncnc21)OCOC(=O)C(C)(C)C |  |  |  | inactive |  |  | inactive | inactive |  | 
30 | CN(Cc1cc(Br)cc(Br)c1N)C1CCCCC1 | inactive |  |  | inactive | inactive | inactive | inactive | inactive | inactive | inactive
31 | CNC(=O)c1cc(Oc2ccc(NC(=O)Nc3ccc(Cl)c(C(F)(F)F)c3)cc2)ccn1 | 5.01 µM (active) | 10 µM (active) |  | 2.24 µM (active) | 7.08 µM (active) | 3.38 µM (active) | 8.91 µM (active) | 5.01 µM (active) |  | 11.2 µM (active)
32 | CN1CCCC(n2nc(Cc3ccc(Cl)cc3)c3ccccc3c2=O)CC1 (stereo not drawn) |  |  | inactive |  |  |  | inactive |  |  | 
33 | CC(C)OC(=O)C(C(=O)OC(C)C)=C1SC=CS1 | inactive | inactive |  | inactive | inactive | inactive | inactive | inactive | inactive | inactive
34 | N[C@@H](Cc1ccc(O)c(O)c1)C(=O)O |  |  |  |  |  | inactive |  |  |  | 
35 | CCCc1nc(C)c2c(=O)[nH]c(-c3cc(S(=O)(=O)N4CCN(CC)CC4)ccc3OCC)nn12 |  | 8.91 µM (active) | inactive |  |  | inactive |  |  | inactive | inactive
36 | COc1cc(NS(=O)(=O)c2ccc(N)cc2)nc(OC)n1 | inactive | inactive | inactive | inactive | inactive |  | inactive | inactive | inactive | inactive
37 | CCCCCCNC(=O)n1cc(F)c(=O)[nH]c1=O |  |  |  | 10 µM (active) |  |  |  |  |  | 
38 | CCOC(=O)[C@H](CCc1ccccc1)N[C@H]1CS[C@H](c2cccs2)CN(CC(=O)O)C1=O |  |  |  |  | inactive | inactive | inactive |  | inactive | inactive
39 | Oc1c(Cl)cc(Cl)c2cccnc12 | 12.6 µM (active) |  | 11.2 µM (active) |  | inactive | inactive | inactive |  |  | 
40 | O=C(O)c1cn(C2CC2)c2cc(N3CCNCC3)c(F)cc2c1=O |  |  |  | inactive | inactive |  | inactive | inactive | 2.24 µM (active) | inactive
41 | Cc1nnc(NS(=O)(=O)c2ccc(N)cc2)s1 | inactive | inactive | inactive |  | inactive | inactive | inactive | inactive | inactive | inactive
42 | CCOC(=O)c1ccc(OC(=O)CCCCCN=C(N)N)cc1 |  |  | inactive |  |  |  | inactive | inactive |  | 
43 | Nc1ccc(S(=O)(=O)Nc2ccccn2)cc1 | inactive |  |  | inactive | inactive | inactive | inactive | inactive | inactive | inactive
44 | CCn1cc(C(=O)O)c(=O)c2cc(F)c(N3CCNCC3)nc21 | inactive |  | inactive | inactive | inactive | inactive | inactive | inactive |  | inactive
45 | COC(=O)Nc1nc2ccc(C(=O)c3ccccc3)cc2[nH]1 | inactive | inactive | inactive | inactive | inactive |  | inactive | inactive | inactive | inactive
46 | CCCCOc1ccc(CC(=O)NO)cc1 | 3.98 µM (active) | 1.58 µM (active) | 2 µM (active) | 1.41 µM (active) | inactive |  | inactive |  | 2.24 µM (active) | 
47 | CCn1cc(C(=O)O)c(=O)c2cc(F)c(N3CCN(C)CC3)cc21 | inactive |  |  | inactive | inactive | inactive | inactive |  |  | 
48 | COc1cnc(NS(=O)(=O)c2ccc(N)cc2)nc1 | inactive |  | inactive | inactive | inactive | inactive | inactive | inactive | inactive | inactive
49 | CN1CCN(c2c(F)cc3c(=O)c(C(=O)O)cn4c3c2OCN4C)CC1 | inactive |  | inactive | inactive | inactive | inactive | inactive | inactive | inactive | inactive
50 | CCOC(=O)c1ccc(C#Cc2ccc3c(c2)C(C)(C)CCS3)nc1 | inactive | inactive | inactive | inactive | inactive |  | inactive | inactive |  | 
